According to PubChem BioAssay AID1932 (Vanderbilt High Throughput Screening Facility, 2009):
Activity calls are given as the source filed them. How the calls were made is not given here.

target: Muscarinic acetylcholine receptor M1 (Rattus norvegicus) (UniProt P08482); test: M1 potentiation check of M4 PAM analogs – cell-based, ACh fold-shift, calcium mobilization, selectivity assay for M4 PAM project, SAR follow-up (AID 1932); details: rM1-expressing cells, ACh CRC fold-shift; series mostly up to 1 µM; ACh response, % max: at the top concentration
Sequence (P08482 whole entry, looked up): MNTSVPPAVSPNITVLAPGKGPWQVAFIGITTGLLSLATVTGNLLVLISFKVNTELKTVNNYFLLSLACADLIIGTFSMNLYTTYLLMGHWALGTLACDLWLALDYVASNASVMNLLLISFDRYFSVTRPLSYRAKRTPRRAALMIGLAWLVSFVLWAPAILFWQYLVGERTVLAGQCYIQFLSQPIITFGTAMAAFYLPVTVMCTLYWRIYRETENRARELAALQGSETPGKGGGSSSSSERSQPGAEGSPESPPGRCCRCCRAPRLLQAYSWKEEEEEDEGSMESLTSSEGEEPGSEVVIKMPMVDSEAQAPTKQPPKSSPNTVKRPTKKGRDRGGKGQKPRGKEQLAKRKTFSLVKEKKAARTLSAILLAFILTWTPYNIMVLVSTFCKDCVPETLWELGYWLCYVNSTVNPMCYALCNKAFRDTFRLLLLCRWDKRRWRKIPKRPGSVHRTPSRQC

ACh response, % max, inactive:
Cc1cc(OCc2ccncc2)nc2sc(C(=O)NCc3cc(F)ccc3F)c(N)c12 92.8
Cc1cc(OCCN2CCOCC2)nc2sc(C(=O)NC(C)(C)C)c(N)c12 93.7
COc1ccc(CNC(=O)c2sc3nc(OCc4ccncc4)cc(C)c3c2N)cc1 96.3
Cc1cc(OCc2ccncc2)nc2sc(C(=O)NCc3cccc(F)c3F)c(N)c12 92.3
